The supplement of paper PMC10681739

Experiments:
ETS1 [1] = target: T1, ETS1 (UniProt P14921); assay: ETS1 binding intensity (PBM fluorescence), ETS1 alone (arbitrary fluorescence units); higher = stronger binding; details: ETS1 concentration 1 nM; RUNX1 concentration 0 nM
T1 sequence: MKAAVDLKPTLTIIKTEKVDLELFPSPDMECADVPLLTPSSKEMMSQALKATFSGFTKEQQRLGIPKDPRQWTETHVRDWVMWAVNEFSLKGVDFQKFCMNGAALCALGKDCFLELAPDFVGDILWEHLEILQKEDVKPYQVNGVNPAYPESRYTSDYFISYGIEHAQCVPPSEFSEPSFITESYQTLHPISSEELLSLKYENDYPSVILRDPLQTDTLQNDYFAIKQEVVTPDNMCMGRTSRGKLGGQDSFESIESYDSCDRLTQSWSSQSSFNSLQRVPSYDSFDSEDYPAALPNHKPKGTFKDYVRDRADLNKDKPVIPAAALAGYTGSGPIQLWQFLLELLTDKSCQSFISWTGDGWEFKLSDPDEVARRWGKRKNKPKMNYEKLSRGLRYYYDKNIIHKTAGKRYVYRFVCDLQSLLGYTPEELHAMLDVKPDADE

RUNX1 [2] = target: RUNX1 (UniProt Q01196); assay: RUNX1 binding intensity (PBM fluorescence), RUNX1 alone (arbitrary fluorescence units); higher = stronger binding; details: RUNX1 concentration 2 nM; ETS1 concentration 0 nM
Method: (§1)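 Cooperative gcPBM on 36-bp genomic probes with neighbouring ETS1 and RUNX1 sites. Recombinant human RUNX1 (2 nM) was incubated alone or with ETS1 (25 nM) and detected with anti-RUNX1 antibody plus Alexa488 secondary. Values are medians over 4 replicate spots; the RUNX1+ETS1 data were normalised to the RUNX1-only data. The probes sit in constant array flanks that are not printed.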

ETS1 [3] = target: T1, ETS1; assay: ETS1 binding intensity (PBM fluorescence) in presence of RUNX1, normalised to ETS1-only experiment (arbitrary fluorescence units); higher = stronger binding; details: ETS1 concentration 1 nM; RUNX1 concentration 25 nM
RUNX1 [4] = target: RUNX1 (UniProt Q01196); assay: RUNX1 binding intensity (PBM fluorescence) in presence of ETS1, normalised to RUNX1-only experiment (arbitrary fluorescence units); higher = stronger binding; details: RUNX1 concentration 2 nM; ETS1 concentration 25 nM
Method: as §1
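Wherever RUNX1 binding intensity (PBM fluorescence) in presence of ETS1, normalised to RUNX1-only experiment is given: Full-length recombinant human ETS1 or RUNX1 bound to double-stranded 36-bp genomic probes on microarrays, detected by protein-specific primary antibody and Alexa488 secondary, spot fluorescence as median of four replicate spots.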
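Wherever RUNX1 binding intensity (PBM fluorescence), RUNX1 alone is given: Full-length recombinant human RUNX1 bound to double-stranded 36-bp genomic probes on a high-density microarray, scored as Alexa488 fluorescence per spot via anti-RUNX1 antibody, median of four replicate spots.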

Chain of RUNX1 (Q01196 whole entry): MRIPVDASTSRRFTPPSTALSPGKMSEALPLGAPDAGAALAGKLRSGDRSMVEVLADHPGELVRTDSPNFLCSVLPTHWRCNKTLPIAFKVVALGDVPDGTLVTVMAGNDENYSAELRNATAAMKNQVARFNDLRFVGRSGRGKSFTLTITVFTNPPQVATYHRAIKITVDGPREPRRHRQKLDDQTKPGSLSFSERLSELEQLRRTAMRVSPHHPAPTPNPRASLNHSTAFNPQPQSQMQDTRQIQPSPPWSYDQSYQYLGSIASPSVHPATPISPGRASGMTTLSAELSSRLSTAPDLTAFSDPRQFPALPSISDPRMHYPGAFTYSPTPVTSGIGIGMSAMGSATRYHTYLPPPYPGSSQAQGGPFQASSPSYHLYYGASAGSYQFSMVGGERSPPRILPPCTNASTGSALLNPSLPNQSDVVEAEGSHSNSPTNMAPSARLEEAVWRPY

Sequence | ETS1 binding intensity (ETS1 [1]) | RUNX1 binding intensity (RUNX1 [2]) | ETS1 binding intensity (ETS1 [3]) | RUNX1 binding intensity (RUNX1 [4])
CAGGTGTTCAGGAAACAAAACCACAGACTTTTTCAC | 562 | 4690 | 2370 | 6800
TGCTTCCCGTCCGTGTCGCGGCCCTGCGGTTGGCGG | 324 | 1080 | 813 | 3310
GGCGGGACTTCCGGCGTCTCCCCTCGGCGGTTGCTT | 2330 | 751 | 2700 | 1980
GCCGGGCACTTCCTGTGGAGGCCGCAGCGGGTGCGC | 1330 | 709 | 1560 | 1780
CAGTGGCAGGAAGAGGTCAGAAACCACTCGTGGTGG | 718 | 816 | 870 | 1100
AAGTGAAGAGCTTCCGCCGGGAGACCGCGGCTGCAG | 592 | 737 | 686 | 1250
TCTGGCTTCCTGTCTTAATAGGGCTTTGTGGTGTGC | 762 | 832 | 1080 | 2040
CAAGAGGAACCGGAACTTTGGAAACCACATTCTTAT | 1400 | 911 | 4800 | 1480
GCGGCTGAGAACACAGGATGTGGCTTTTGGCAGATG | 6080 | 674 | 12800 | 1680
GCCATCCGCAGGACTCCGCGTTCTCGCGGTAAGTGG | 384 | 736 | 464 | 883
AGCTTGCTTCCTGTCCCCAAAACCCACAGCACACGG | 688 | 893 | 1120 | 2590
TCCACATCCTGCTCCTCGGGTTTGCGGCGAGGACTC | 593 | 809 | 1010 | 2660
AGGTTCTCCAGAGGAGGAAGTGGTTTGCTGCAGGCT | 2450 | 755 | 4400 | 971
CTGGGGATGTGTGACACTCAGAGAAACCACAAGGTG | 495 | 1010 | 1390 | 1140
TGATCAGCAAAAGGAAGTGGTTAACATGGCCCAGAA | 1540 | 825 | 4770 | 1990
CTTCATCAACCCATCCTGTCTTGTGGTTAAGTCAAG | 392 | 4120 | 1700 | 6360
TTTCGAGAAAACCGGAAGTGCGTGGTCACGCCCCGC | 29400 | 733 | 38100 | 1670
CTGCGCGGCCGGAAGTCGGCGGTTTCCCAGACGACG | 20800 | 759 | 30000 | 2820
TCTGGGACAGGAAAGACTTGTGGTTACTGCTGTTGA | 808 | 1390 | 4470 | 3160
CAGAGAAACAGGAAGAACAGTGGTTTCAACTGAAAT | 1310 | 783 | 1310 | 939

Sequence | ETS1 binding intensity (ETS1 [1]) | RUNX1 binding intensity (RUNX1 [2]) | ETS1 binding intensity (ETS1 [3]) | RUNX1 binding intensity (RUNX1 [4])
AGGCTCATTTCCTGTTTTCATGTGGTTTAGAGAAAA | 2630 | 1320 | 5130 | 3930
GCTTCTGAGGAAGTGCGTTTTGTGGGTAGGTGGAGT | 706 | 792 | 1410 | 878
GCCGATGAGGAAGTGAGGGCCAACCACACTGCTCAG | 544 | 878 | 673 | 749
TCTGTGACTACGCGGATGTTGTGGGCGGCTACATGC | 1000 | 749 | 1810 | 869
ACAAGGAGGAAAAGGAAATGAACCACGAATAGCAAA | 1220 | 817 | 1160 | 948
GGCTTCCTGCCCAACTACCAAGAAAAAGCCACAAAG | 453 | 1100 | 962 | 2040
CCACCACTCTAAGCAGGATGCGGTGCGACCCAAGAG | 1390 | 815 | 2470 | 972
GCGGAGGGAAGCGGAAATACTTGCGGTGGGGGCGAC | 3700 | 898 | 19400 | 2210
CCCTACTCAGGAGGATGTGGTTGGAGAACCCGCTGA | 815 | 755 | 2260 | 1300
GCCTGAAGGACTTCCGGGAACCGCAAAGCACGGTGT | 1620 | 1500 | 3510 | 3430
AGGGTGTGGAGGAAGTGGCTTACAACCACTTTGTCT | 1270 | 764 | 1500 | 1090
CGGCCTCTTCCGGTCACCTGGCCCGTCGCGGTCCCG | 1800 | 1040 | 1520 | 2290
TCAGCTGACACAGGAAGTGGTAAAGCTATTATCTGT | 9480 | 735 | 16400 | 2730
GGCCAACGAGAGCGCTTCCGGCCGCAGCCACGGCGG | 1950 | 735 | 3000 | 1420
TCTTGCCCGGGTCGGAAATGGTGGTCACGAGCGCTT | 1110 | 772 | 1600 | 991
TTTCTGACACTCTCAGGATGTGGGTTTTCGCACTGT | 1230 | 797 | 6000 | 1350
GGACACAGGCTTCCGCGTTACCGACACCGCGTGGGG | 451 | 837 | 311 | 934
TACGTCACTTCCGGGCCGCCGTCCTGCGGGCAAGGG | 2570 | 799 | 3920 | 2270
GAGTTGCTTCCGGCCGTGTTGGTGGTCTGAATTGAG | 1590 | 802 | 1830 | 1830
ACACAGGAAGGACGCACGCTCCCGCCCCAACCACAT | 690 | 901 | 563 | 1060
